The values that follow come from ChEMBL document CHEMBL4513216, “Probing the Open Global Health Chemical Diversity Library for Multistage-Active Starting Points for Next-Generation Antimalarials” (ACS Infect Dis, 2020).

Molecules are shown by their SMILES. Among all 69,000 compounds or so, about 8,600 (12%) showed an effect of 50% or more. The list comes from a sample in which strong results are over-represented; it also holds similar structures and randomly drawn compounds.

This assay deals with Plasmodium berghei. The assay can be described thus: Screen against P. berghei liver stage (PbLuc), transformed with Luciferase, at 10uM. It counts as functional, HepG2. The note with it: tested at 10 uM.
With `CNC(=O)C1(Cc2cc(C(C)C)no2)CCN(Cc2cccnc2)C1` (stereo not given), the INHIBITION is listed as 13.125%.
Next, `Cc1c(CN2CCCC(C(=O)c3ccccc3)C2)cc(C#N)n1C` (stereo not given): 7.97%; `CC(CCc1ccc(F)c(F)c1)NS(=O)(=O)Cc1ccon1` (stereo not given): 53.5%.
Consider `COc1ccc(Cn2cc(C(=O)N(C)CCN(C)C)nn2)cc1`, for which the INHIBITION was 28.5%.
In the case of `CCOCC(=O)Nc1nccn1Cc1ccc(Br)cc1`, the INHIBITION was 45.2%.
Under `O=S(=O)(CCCS(=O)(=O)c1ccc2c(c1)OCCCO2)c1ccccc1` stands -46.8%; under `Cc1nc(CN2CCCC(NCc3ccc(C(N)=O)cc3)C2)no1` (stereo not given), 11.2%.
Next, `CN(C)C(=O)CNC(=O)c1ccc2ccc(N(C)CC3CC3)n2c1`: 26%; `Cc1noc(C)c1CN(C)C(=O)NC(C)Cc1ccco1` (stereo not given): 53.3%; `COCCCN(Cc1ccccc1Cl)C1CCS(=O)(=O)C1` (stereo not given): 33.4%.
On to `CC/C(C)=C/CCN1CCN(C)C2(CCNC(=O)CC2)C1` (stereo not given), for which the INHIBITION was found to be 35.9%.
With `c1cc(CN2C[C@@H]3OCCN(CC4CCCO4)[C@@H]3C2)ccn1` (stereo not given in full), the INHIBITION was -1.55%.
Turning to `CNC(=O)c1sccc1S(=O)(=O)NC`, the INHIBITION was 46.6%.
For `CC(C)(C)CC(=O)NS(=O)(=O)c1ccc(C#N)cc1C(F)(F)F`, the INHIBITION stood at 19.2%.
On to `CC(NCc1ccccc1Br)c1ccc2[nH]c(=O)[nH]c2c1` (stereo not given), for which the INHIBITION was determined as 51.6%.
Next, `Cc1cnn(CC2CCCN2Cc2cc(=O)n3cccc(C)c3n2)c1` (stereo not given): 42.9%; `CCN1CC(CN(C)c2cc(C)nc(N)n2)Oc2ccccc21` (stereo not given): 82.4%; `Cc1cnn(CC(C)NCc2ccc(OCc3cccnc3)cc2)c1` (stereo not given): 58.5%.
Next, `COCCOc1ccc(CNc2nc3ccccc3nc2N)cn1`: 80.9%; `COCc1noc(CN2C[C@H](C3CC3)[C@@H](N(C)C)C2)n1`: 17.1%.
With `CCCn1cc(C(=O)NC2CCN(CC(=O)NC3CC3)CC2)c(C)n1`, the INHIBITION was 39.4%.
With `Cc1noc(C)c1C(=O)N1Cc2ncn(C)c2C(COCC(C)C)C1` (stereo not given), the INHIBITION came to 36.7%.
As for `CN1CCCN(c2ccc(F)cc2CNC(=O)c2ccsc2)CC1`, the INHIBITION came to 79.7%.
As for `NC(=O)C(NCc1ccc(Cl)s1)c1ccccc1` (stereo not given), the INHIBITION is -22.6%.
Next, `NC(=O)c1c(NC(=O)CCCC(=O)O)sc2c1CCc1ccccc1-2`: 33%.
Consider `Cc1ccsc1-c1nc(CN(C)Cc2cc[nH]n2)c(C)o1`, for which the INHIBITION is reported as 54.6%.
Turning to `Cn1ncc2c(=O)[nH]c(CN3CCc4ccccc4C3)nc21`, the INHIBITION was 40%.
Regarding `COc1ccc2c(c1)OCC(CNC1CCc3ncnn3C1)=C2` (stereo not given), the INHIBITION is 35.1%.
On to `CCn1cc(CN2CCC(NS(C)(=O)=O)CC2)cc1C#N`, for which the INHIBITION came to 62.4%.
For the compound `Cc1nn(C)c(Cl)c1C1CCCN1CC(=O)NC1CCCCC1` (stereo not given), the INHIBITION came out at 14.7%.
As for `Cc1cc(C(=O)N2C[C@@H]3OCCN(CCN4CCCC4)[C@@H]3C2)c(C)o1`, the INHIBITION is listed as 32.2%.
As for `Cc1ccoc1CNCc1nnc2n1CCCC2C(F)(F)F` (stereo not given), the INHIBITION stood at 47.4%.
As for `CSCCC1c2nc[nH]c2CCN1Cc1ccnc2ccccc12` (stereo not given), the INHIBITION was -9.67%.
On to `CSCc1noc(-c2ccc(C)c(N3CCNC3=O)c2)n1`, for which the INHIBITION came to 9.52%.
For the compound `COc1ccc(CNC(=O)Nc2cccnc2N2CCCC2)cc1`, the INHIBITION was 19.2%.
Under `CCc1noc(C(C)N2CCN(C(=O)CN3CCOCC3)CC2)n1` (stereo not given) stands -25.8%; under `Cc1nc2ccccc2n1Cc1cc(C(=O)NC2CCOC2)no1` (stereo not given), 11.1%.
In the case of `COc1cc(C(=O)N2CCCC(CNS(C)(=O)=O)C2)ccc1C` (stereo not given), the INHIBITION amounted to 7.12%.
For `Cc1cc(C(=O)N2CCC3(CC2)C(=O)N(C)CCN3CC2CC2)c(C)o1`, the INHIBITION turned out to be 4.98%.
On to `CCCc1n[nH]c(C2CN(C(=O)CCCn3cccn3)CCO2)n1` (stereo not given), for which the INHIBITION is on record as 1.81%.
With `Cc1cnc(N2CC[C@@H]3O[C@@H](COCc4ccccn4)CC[C@@H]32)nc1`, the INHIBITION was 41.6%.
Regarding `O=C(NCC(=O)N1CC2(CCCC2)c2c(F)cccc21)C1CC1`, the INHIBITION was 40.5%.
Regarding `Cc1nn(C)c2nc(N(C)CC3CCN(CC(C)C)C3)sc12` (stereo not given), the INHIBITION was found to be 74.3%.
In the case of `Cc1cnc(N2CCCn3c(nnc3Cn3cccn3)C2)nc1`, the INHIBITION is recorded as 16.9%.
As to `CSc1ccc(NC(=O)Nc2ccc3c(c2)N(S(C)(=O)=O)CC3)cc1`, the INHIBITION is listed as 49%.
Take `Cc1nc(-c2ccccc2)ccc1C(=O)N1CCn2c(C)nnc2C1`: the INHIBITION came out at -0.758%.
Under `CN(CCC(C)(C)O)C(=O)C1CCC(=O)N(Cc2ccc(Cl)cc2)C1` (stereo not given) stands 46.9%; under `Cc1nc2ccc(Cl)cn2c1CN1CCN(S(=O)(=O)N2CCCC2)CC1`, 57.55%; under `Cc1nc(N)ncc1C(=O)N1CCCC(CCc2ccc(F)cc2)C1` (stereo not given), 90.3%.
Next, `CC(C)OCC(=O)Nc1ccc(Oc2ccc3c(c2)OCO3)nc1`: 29.9%; `Cc1cccc(OCCN2CCCC(c3cc(C(N)=O)[nH]n3)C2)c1` (stereo not given): -46.4%; `CCOC(=O)c1sc(NC(=O)CCCC(=O)O)c(C#N)c1C`: 28.2%.
Under `CC(CNS(C)(=O)=O)Oc1cccc(Cl)c1` (stereo not given) stands 23.8%; under `O=C(NCC(CO)Cc1cccc(OC(F)(F)F)c1)c1cnccn1` (stereo not given), 30.8%; under `Cc1ccccc1C(O)c1ccncc1` (stereo not given), 1.95%.
With `CS(=O)(=O)N1CC2(CCN(C(=O)c3csnn3)CC2)c2ccccc21`, the INHIBITION is 13.7%.
Turning to `CCS(=O)(=O)NC1CCCN(c2ccc(F)cc2C)C1=O` (stereo not given), the INHIBITION is recorded as 5.29%.
For `COc1cc(C(=O)NS(=O)(=O)c2cc(Cl)sc2Cl)ccc1OC(F)F`, the INHIBITION came out at 93.6%.
Next, `CCOCC1CN(C(=O)c2cscn2)Cc2cnn(CC3CC3)c21` (stereo not given): 56.7%; `Cc1cc2nc(-c3ccccc3)cc(NCC3CCS(=O)(=O)C3)n2n1` (stereo not given): -24.6%; `COc1ccc(CCN2CC(n3nc(C)cc3C)C2)cc1`: -6.61%.
On to `CN1CCN(C2CCN(CCOc3ccccc3F)CC2)C1=O`, for which the INHIBITION was -22.9%.
Consider `CN1C(=O)c2ccc(NC(=O)CSc3ccc4c(c3)CCC4)cc2C1=O`, for which the INHIBITION is on record as 11.5%.
`CCn1ccnc1CN(C)C(C(=O)O)c1ccc(C(C)(C)C#N)cc1` (stereo not given): the INHIBITION is given as 42.8%.
As to `CSc1[nH]nc(NC(=O)c2ccccc2)c1C#N`, the INHIBITION is given as 23.1%.
Next, `c1cnc(N2CC3(CCN(Cc4ccncc4)C3)C2)nc1`: 11.3%; `CCC(C(=O)NC1(C(N)=O)CCCC1)n1cccn1` (stereo not given): 55.9%; `Cc1ccc(NC(=O)CNC(C)Cc2ccsc2)cc1F` (stereo not given): 52.2%.
Under `CCc1cnc(CN(C(C)=O)C2CCN(CCN3CCCCC3)C2)o1` (stereo not given) stands 31.9%; under `CCC(C)C(=O)N(C)Cc1cc(F)ccc1N1CCC(OC)CC1` (stereo not given), 33.7%; under `Cc1nc(CN(C)Cc2nc(-c3ccccc3)no2)co1`, 14.3%.
Next, `O=c1cc(N2CCCCC2)cnn1CC(O)C(F)(F)F` (stereo not given): -29.1%.
On to `CCn1ncc2c1CCCC2NCc1cccc2c1OCCCO2` (stereo not given), for which the INHIBITION came out at 40%.
Regarding `Cc1nc(CN2CCOCC3(CCN(c4cccnc4)CC3)C2)cs1`, the INHIBITION was 14.4%.
Under `O=C(c1ccccn1)N(CCO)Cc1cc(Br)ccc1F` stands -0.759%.
Take `O=C(CCc1nccs1)N1CCN(c2ncccn2)CC1`: the INHIBITION was 26.1%.
Under `O=c1[nH]c(NC2CCCC2)nc2nccc(-c3ccsc3)c12` stands 61.1%.
With `COCc1cc(N2CCOC(c3ccc(F)cc3)C2)ncn1` (stereo not given), the INHIBITION is reported as 38.3%.
Under `CC(=O)NCc1noc2c1CN(Cc1ccsc1)CC2` stands 64.5%; under `CC(C)COC1CCN(C(=O)c2cc3ccccc3c(=O)[nH]2)CC1`, -1.55%.
Regarding `Cc1cc(C(=O)N2CCCN(Cc3nccn3C(C)C)CC2)no1`, the INHIBITION is reported as -6.35%.
With `O=C(Cc1ccon1)N1CCc2cc(Br)sc2C1`, the INHIBITION was found to be -28.9%.
With `CN1CCOC(CNCc2csc(C3CCCC3)n2)C1` (stereo not given), the INHIBITION is listed as 45.1%.
Take `COCCOc1ncccc1C(=O)N1CCCCC1c1nccs1` (stereo not given): the INHIBITION was -38.7%.
With `O=C(c1coc(COc2cccc3cnccc23)n1)N1CCSCC1`, the INHIBITION came to 74.9%.
As for `Cc1cnn(CCNCC(O)c2ccc(S(C)(=O)=O)cc2)c1` (stereo not given), the INHIBITION is listed as 12.6%.
As to `O=C(Cc1cn2ccccc2n1)N1CCCC(n2cccn2)C1` (stereo not given), the INHIBITION was 21.5%.
Next, `COc1ccc(-c2ccoc2)cc1CNC1CCCC1`: 61.9%; `Cc1ccc(-c2nc(CN3CCCC(Cn4cncn4)C3)no2)cc1` (stereo not given): -28.3%; `Cc1ccc(C(=O)N2CCOCC2C(N)=O)c(F)c1` (stereo not given): 54.5%.
With `O=C(NCCN1CCCCCC1=O)c1ccc(=O)[nH]n1`, the INHIBITION is 33.7%.
As for `O=C(c1cscn1)N1CCc2ncnc(-c3ccncc3)c2CC1`, the INHIBITION is reported as -7.24%.
Under `Cc1cnn(CC2CCCN2Cc2cc(C)no2)c1` (stereo not given) stands 22.265%.
On to `CC(NCCCc1cnn(C)c1)c1ccc(Cl)s1` (stereo not given), for which the INHIBITION was found to be 51.7%.
Consider `Cc1nc(NCCSc2cnn[nH]2)c2c(C)noc2n1`, for which the INHIBITION is 1.56%.
For `C[C@@H]1CN(c2ccc(C#N)cn2)CC[C@@]1(O)C1CCOCC1`, the INHIBITION was 24.76%.
Regarding `Cc1ccc([C@]2(O)CC[C@H]3CN(Cc4cccnc4)C[C@H]32)nc1`, the INHIBITION is 41.2%.
Next, `COCCN1C(=O)CC(c2cccnc2)C12CCN(C(=O)C1CC1)CC2` (stereo not given): 24%; `c1cnn(CCNCc2ccc(N3CCCCC3)cc2)c1`: -10.8%.
Next, `O=C(Cn1ncc2c(c1=O)CCCCC2)Nc1cccc2[nH]ccc12`: 36.1%.
Take `CN(C)CC1CN(Cc2cc(Cl)cc3cccnc23)CCO1` (stereo not given): the INHIBITION was determined as 23.4%.
As for `COc1ncccc1-c1cc(C(N)=O)ccn1`, the INHIBITION worked out at 52.2%.
Under `Cc1nn(C)c2cnn(Cc3ccc(C(=O)NC4CC4)o3)c12` stands 16.8%; under `O=C(CCc1ccncc1)NCCOc1ncc(Cl)cc1Cl`, 3.87%; under `O=C1CC(c2ccncc2)C2(CCN(C(=O)c3cccs3)CC2)N1` (stereo not given), 73%.
